# Pf growth 48h: Primary qHTS for delayed death inhibitors of the malarial parasite plastid, 48 hour incubation. Potency, µM (series often up to 28.7 µM), without a hit: at the top dose activity change, negative = inhibition, actives largely listed as inhibitors. 310,000 tested, 5.9% active. P. falciparum luciferase growth in erythrocytes, 48 h. AID 504832, 2011; further: potency means the concentration at half of the fitted maximal effect; on the % scale 0 is the no-effect control and ±100 the full control effect
#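 Erythrocytes infected with P. falciparum carrying an integrated firefly luciferase reporter (2% hematocrit, 0.1% parasitemia final) were exposed to compounds in RPMI 1640 with 0.5% Albumax at 37 C, 5% CO2. Growth inhibition was scored as reduced luminescence.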
# Pf growth 96h: Primary qHTS for delayed death inhibitors of the malarial parasite plastid, 96 hour incubation; P. falciparum luciferase reporter growth, 96 h; Potency, µM (top dose mostly 28.7 µM), for inactives: at the highest dose activity change, negative = inhibition, most hits filed as inhibitors; 320,000 tested, 6.9% active; AID 504834, 2011; further: potency means the concentration at half of the fitted maximal effect; on the % scale 0 is the no-effect control and ±100 the full control effect
#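 Delayed-death screen, second-generation endpoint: infected erythrocytes, 2% hematocrit, 0.05% parasitemia final; 96 hours at 37 C, 5% CO2; luciferase detection reagent; luminescence decrease equals reduced growth.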
# Shiga toxin inh: A qHTS for Small Molecule Inhibitors of Shiga Toxin; Vero cells, Shiga toxin protein synthesis inhibition reporter; inhibition, % at 38.7 µM; 290,000 tested, 9.2% active; in the data active means inhibition mostly above about 28%, no sharp cut-off; inactive means mostly below about 43%; further: 0% is about no effect
# HCMV inh: qHTS Assay for inhibitors of the human cytomegalovirus (HCMV) | AID 1259415, 2018 | activity change, negative = inhibition, % at 57.5 µM | 410,000 tested, 4.5% active | HFF cells, HCMV-luciferase reporter, 72 h; hits give low values; in the data active means activity change below about -60%; inconclusive means no clear call, values can overlap the other calls; inactive means above about -39%; further: on the % scale 0 is the no-effect control and ±100 the full control effect
#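 HFF cells seeded 16 h at 37C, treated with compounds, infected with luciferase-reporter HCMV at MOI 1 PFU/cell; luciferase read at 72 h post infection, normalized to buffer-only and Salinomycin controls.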
# CHX counter: Cycloheximide Counterscreen for Small Molecule Inhibitors of Shiga Toxin; max response, %; cell reporter, cycloheximide protein synthesis inhibition counterscreen; AID 2314, 2010; 300,000 tested, 12% active; in the data active means max response mostly above about 13%, no sharp cut-off; inactive means mostly below about 14%; further: read at 38.3 µM for the half of the compounds with a filed dose; 0% is about no effect
# HCV inhibitor: qHTS Assay for Inhibitors of Hepatitis C Virus (HCV). Huh7.5.1 HCVcc-Cre infection, luciferase reporter, 44 h. Potency, µM (top dose mostly 41.8 µM), inactives show at the top dose activity change, negative = inhibition, actives largely listed as inhibitors. 340,000 tested, 3.4% active. AID 651820, 2012; further: potency means the concentration at half of the fitted maximal effect; on the % scale 0 is the no-effect control and ±100 the full control effect
#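 HCVcc-Cre virus at an moi near 0.5 was added right after compound to cells cultured 4 h from seeding (1,000 cells/well). Luciferase activity was determined 44 h later, 15 min after substrate addition at RT.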
# Numbers without * were called inactive; i = inactive; ? = inconclusive; · = no result shown. Rows were chosen to be rich in hits. Some 21% of all compounds tested hit in one or more screens of this group. Unless noted, the call rests on the fitted dose curve; in most records, active means well fitted inhibition curve with a large enough effect; inconclusive means small, poorly fitted or top-dose-only effect, or another doubt; inactive means no such curve, though single readings can be large or run the other way.
SMILES,Pf growth 48h,Pf growth 96h,Shiga toxin inh,HCMV inh,CHX counter,HCV inhibitor
Clc1cccc(Cl)c1C1Nc2cccc3cccc(c23)N1,?,5.8%,4.7,-32.4,2.7,?
Cc1nc2sccn2c(=O)c1Cl,-8.3%,-26.2%,-5.6,43.8,-2.4,-8.3%
CN1CCN(CC(=O)N2CCn3c4c(c5cc(C6CCCCC6)ccc53)CCCC42)CC1 (centres undefined),7.38µM*,?,1.3,·,-2.4,7.94µM*
CC(C)NCC(O)COc1cccc2ccccc12 (centres undefined),10.4µM*,?,-12.3,30.9,-1.2,-15.1%
Cc1ccc(CNC(=O)c2nc(-c3ccc(Cl)cc3)n3c2CCCCC3)cc1,·,·,·,-5.2,·,·
O=C(Nc1ccc2nccnc2c1)Nc1ccccc1Cl,8.28µM*,?,61.8*,-35.4,31.7*,-22.6%
O=C1CNC(=O)/C(=C/c2ccco2)N1,356.5%,53.2%,41.6,-27.8,20.5,-4.3%
CCOc1ccc(C(=O)Nc2cc(-c3nc4ccccc4o3)ccc2C)cc1Cl,·,·,·,-16.2,·,·
Cc1ccc2c(c1)c(=O)c1c3n2CCN(C(=O)CCl)C3CC1 (centres undefined),·,5.22µM*,26.2,-25.5,-1.4,19.5%
COc1ccc(OC)c(C=Nc2ccccc2-c2nc3ccccc3[nH]2)c1,?,?,44.6*,25.8,27.0*,?
CC(C)c1nc(NCc2ccccc2)c(C#N)c2c1CCCC2,?,?,-12.4,2.6,2.8,-0.4%
Oc1ccccc1C1CC(c2cccs2)=NC(c2ccc(Cl)cc2)N1 (centres undefined),?,-0.3%,49.6*,-70.1*,37.3*,?
Cc1ccc(Cn2c(=O)n(Cc3ccccc3Cl)c(=O)c3ccccc32)cc1,·,·,·,-2.8,·,·
Oc1ccccc1C1Nc2cccc3cccc(c23)N1,13.1µM*,-7.2%,29.4,-15.9,11.3,8.0%
Cc1ccc(S(=O)(=O)N(C)C)cc1NC(=O)CN1C(=O)NC2(CCc3ccccc32)C1=O (centres undefined),·,·,·,-25.1,·,·
CC(C)Sc1nc(NCc2ccco2)c2c3c(sc2n1)COC(C)(C)C3,?,?,91.6*,4.7,21.4*,?
O=C(CSCC(=O)Nc1ccccc1)N/N=C/c1c(O)ccc2ccccc12,2.62µM*,1.85µM*,7.8,-104.2*,19.4,10µM*
O=C(Nc1cccc(Cl)c1)Nc1ccc2nccnc2c1,-7.3%,?,54.8*,-76.5*,31.2*,?
C=C1CCC[C@]2(C)C[C@H]3OC(=O)C(CN(Cc4ccc(OC)c(OC)c4)CC(C)O)[C@H]3CC12 (some centres undefined),?,?,-20.4,-99.1*,-6.7,-27.2%
CCc1nc2c(cnn2-c2ccc(Cl)cc2)c(=O)n1-c1ccc(OC)cc1,17.9%,?,-14.9,-36.5,-3.6,11.2µM*
COc1cc2c(cc1OC)-c1cc(Nc3cccc(F)c3)nc(=O)n1CC2,?,4.15µM*,2.6,-23.4,-3.4,29.5%
COc1cc2c(cc1OC)C(c1cc3cc4c(cc3[nH]c1=O)OCO4)N(C(=O)C1CC1)CC2 (centres undefined),13.1µM*,18.4%,8.8,60.0,-2.5,15.8%
O=C(NCCc1ccccc1)C1(c2ccccc2)CCCC1,-22.0%,13.1µM*,·,-6.7,-1.1,9.9%
COc1ccc([C@@H]2CC(=O)c3c(O)cc(O[C@@H]4O[C@H](CO)[C@@H](O)[C@H](O)[C@H]4OC4O[C@@H](C)[C@H](O)[C@@H](O)[C@H]4O)cc3O2)cc1O (some centres undefined),·,·,2.1,·,-1.5,·
Clc1ccc(-c2csc(Nc3cccnc3)n2)cc1,9.7%,2.5%,34.1,?,12.4,?
CCOc1ccc(CNCc2c(C(=O)O)c(C)n(Cc3ccc(F)cc3Cl)c2C)cc1,·,·,·,-2.2,·,·
N#C/C(=N\Nc1cccc(F)c1)C(=N)N1CCCCCC1,i,?,41.4*,46.3,26.1*,2.5%
CC(C)[N+](C)(C)CC(O)COc1cccc2ccccc12 (centres undefined),6.01µM*,24.3%,·,·,·,·

# Assay outcomes (PubChem BioAssay)
